This is part of a sample that, as a whole, favours compounds with a hit. Of some 83,000 tested, about 20% had one in any assay.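 How to read the values: 0–100, growth inhibition (40 = 60% inhibited); 0, no net growth; -100 to 0, cell death (-40 = 40% of starting cells died; -100 = all dead).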 Values without a mark were called inactive. The source made the active and inactive calls.

The test system of this assay is U251 CNS. In words: NCI-60 one-dose screen, 48 h (100 = growth as untreated, 0 = no growth, -100 = all killed). Particulars: 10 µM unless noted. As to the method:
Growth inhibition of the U251 human tumor cell line is measured as a screen for anti-cancer activity. Cells are grown in 96 well plates and exposed to the test compound for 48 hours. Compounds are tested at a single concentration, which is 10^-5 M for most compounds. The reported endpoint is percent growth (GI% or GIPRCNT), where numbers from 0 - 100% represent growth inhibition, and numbers from -100% - 0 represent cell death. For example, a value of 40 represents 60% growth inhibition. A value of 0 means no net growth occurred over the course of the experiment. A value of -40 indicates 40% of cells at the beginning of the experiment died by the end of the experiment. A value of -100 means all cells are dead at the end of the experiment.
NCI-60 Human Tumor Cell Lines Screen was performed using the standard one-dose NCI protocol, which is described in more detail at https://dtp.cancer.gov/discovery_development/nci-60/default.htm.
Compounds with GIPRCNT values below 10 were considered active. Activity score was based on GIPRCNT using the following formula: […]
Score is 0 for GIPRCNT values of 100 or above, 50 for GIPRCNT values of 0, and 100 for GIPRCNT values of -100.
In the case of `Cc1cc(C)nc(NC(N)=NCCc2ccccc2)n1`, the growth was 31.6%.
To `CCSc1ncnc2c1ncn2C1OC(CO)C(O)C1O` (stereo not given) belongs 54.5%; to `C[N+](C)(CCCCCC[N+](C)(C)C1c2ccccc2-c2ccccc21)C1c2ccccc2-c2ccccc21`, 96.4%.
As to `O=C(O[C@@H]1Cc2c(O)cc(O)cc2O[C@@H]1c1cc(O)c(O)c(O)c1)c1cc(O)c2c(c1)OCO2`, the growth is 83.4%.
For `CCCCC[C@H]1C/C=C2/C(=O)C=C[C@@H]2C/C=C\CCCC(=O)O[C@@H](CCCCC)C/C=C2/C(=O)C=C[C@@H]2C/C=C\CCCC(=O)O1` the value was -94.3% (active); for `CC(C)=CCC/C(C)=C/CC/C(C)=C/CC/C(C)=C/CSC[C@H](NC(=O)CCCCCN1CCN(C)CC1)C(=O)NC1CCCCC1`, 55.2%.
For `O=C(/C=C/c1ccc2ccccc2c1)Nc1ncc(Cc2ccccc2)s1` the value was 25.8%; for `N=c1c(S(=O)(=O)c2ccccc2)cc2c(=O)n3ccccc3nc2n1C1CCCC1`, 85.9%.
To `Nc1c(C(=O)Nc2cccc3ccccc23)sc2nc3c(cc12)CCCC3` belongs 25.4%; to `Nc1ccc(Br)cn1`, 108%; to `COc1ccc(-c2nc3ccccn3c2-c2nc3ccc(Cl)cc3[nH]2)cc1`, 92.9%.
In the case of `COc1ccc2c(c1)c(-c1nc(-c3cn(C)c4ncccc34)cs1)cn2CCCN1CCCCC1`, the growth was -18.4% (active).
For `Cc1ccc(N(CC(=O)Nc2ccc(S(=O)(=O)N3CCC(N4CCCC4)CC3)cc2)S(=O)(=O)c2ccc(Cl)cc2)cc1` the value was -2.58% (active); for `C=C(C)[C@@H]1CC[C@]2(CN)CC[C@]3(C)[C@H](CC[C@@H]4[C@@]5(C)CCC(=O)NC(C)(C)[C@@H]5CC[C@]43C)[C@@H]12`, 53.4%.
In the case of `C=C(C)[C@@H]1CC[C@]2(C=NCCCNCCCCNCCCN)CC[C@]3(C)[C@H](CC[C@@H]4[C@@]5(C)CCCNC(C)(C)[C@@H]5CC[C@]43C)[C@@H]12`, the growth was 91.6%.
To `N#CC1C(=N)Cc2ccccc2-c2ccccc21` (stereo not given) belongs 37.7%; to `Nc1nc(N)c2nc3c(nc2n1)CCCCCCCCCC3`, 34.9%.
As for `COc1cc2c(cc1-c1c(C)noc1C)ncc1nc(C3CCC(F)(F)CC3)n([C@@H](C)COC(F)F)c12`, the growth was 50.5%.
For `NC1=NN=C2N(N)C(=O)c3cnn(-c4ccccc4)c3N2c2nc(-c3ccccc3)cc(-c3ccccc3)c21` the value was 96.3%.
To `COC(=O)c1cc(=O)nc(N/N=C/c2ccc(C)cc2)s1` belongs 107%; to `CC1(n2nnnc2N2CCCN(c3ncccc3N)CC2)CCC1`, 101%.
For `C/C(=N\Nc1ccc2ccccc2n1)c1ccccn1` the value was 4.2% (active); for `CCOc1ccc(NC(=O)c2ccccc2-c2ccccc2C(=O)O)cc1`, 112%.
Regarding `OCC12CCCC(CO)(COC1)C2O` (stereo not given), the growth was 99.2%.
To `Brc1ccc(Cn2nnnc2-c2ccn(-c3ccccc3)n2)cc1` belongs 75.7%; to `[B-][N+](CC)(CC)c1ccccc1`, 99%; to `COc1ccc(C2CC(=O)c3c(nc4ccc(Cl)cc4c3N)C2)cc1` (stereo not given), 106%.
Regarding `Clc1ccc2[nH]cc(-c3nc(-c4c[nH]c5ncccc45)cs3)c2c1`, the growth is 34.6%.
For `C=C(C)[C@@H]1CC[C@]2(C(=O)O)CC[C@]3(C)[C@H](CC[C@@H]4[C@@]5(C)C/C(=C/c6ccc(OC)cc6)C(=O)C(C)(C)[C@@H]5CC[C@]43C)[C@@H]12` the value was 25.4%.
To `COc1cccc(-c2nn(-c3ccccc3)cc2-c2ccnc(NCCNS(=O)(=O)c3ccc(Cl)cc3)c2)c1` belongs 31.2%.
For `CC[C@]12C=CCN3CC[C@@]4(c5cc([C@H]6CCC(=O)N6)c(OC)cc5N(C)[C@H]4[C@@](O)(C(=O)OC)[C@@H]1OC(C)=O)[C@@H]32` the value was 98.3% [2.5 µM]; for `CCCC1CCCCN1C(=O)OCC(C)C` (stereo not given), 103%; for `C[C@H]1[C@@H]2[C@H]3CC[C@@H]4[C@@]5(C)Cc6c([nH]c7ccccc67)C(C)(C)[C@@H]5CC[C@@]4(C)[C@]3(C)CC[C@]23CO[C@]1(C)[C@@H](C(=O)/C=C/c1ccccn1)C3`, 81.7%.
In the case of `Cc1ccc2oc(=O)cc(-c3sc(N4CCCCC4)nc3-c3ccccc3)c2c1`, the growth is 101%.
For `C=C(C)[C@@H]1CC[C@]2(C(=O)O)CC[C@]3(C)[C@H](CC[C@@H]4[C@@]5(C)C/C(=C/c6cccc(I)c6)C(=O)C(C)(C)[C@@H]5CC[C@]43C)[C@@H]12`, the growth is 18.4%.
To `CC(=O)OC[C@]12CC[C@@H](/C(C)=N/O)[C@@H]1[C@H]1CC[C@@H]3[C@@]4(C)CCCNC(C)(C)[C@@H]4CC[C@@]3(C)[C@]1(C)CC2` belongs 68.7%.
To `COc1ccc(OCC(CO)N2CCN(c3ccccc3)CC2)cc1` (stereo not given) belongs 97.3%; to `O=C(CI)Nc1ccc(O)c2ccccc12`, -28.4% (active); to `CC1(C)CC[C@]2(C(=O)Nc3ccccn3)CC[C@]3(C)C(=CC[C@@H]4[C@@]5(C)C/C(=C/c6ccncc6)C(=O)C(C)(C)[C@@H]5CC[C@]43C)[C@@H]2C1`, 10.3%.
To `C#CCC(C)(O)/C=C/C1=C(C)CCCC1(C)C` (stereo not given) belongs 86.1%.

For the origin of these results see PubChem BioAssay (NCI).
